Experiments:
Test in all cases: PBM binding z-score (relative to random genomic background probes); higher = stronger binding; sequences stand for … in GC…GCGATTGACAGCGTAGAATGAAGG
[1] = test system: FXR:RXRa (NR concentration 270 nM, RXRa partner concentration 90 nM)
How it was run: (§1)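 Ligand-free nuclear receptor dimers were bound for 1 h to custom Agilent 4×180K protein-binding microarrays. Detection used antibodies against each partner (one per run). Binding z-scores rest on regression-normalized fluorescence, with random background probes as the reference.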

[2] = test system: LXRa:RXRa (NR concentration 270 nM, RXRa partner concentration 90 nM)
How it was run: as §1

[3] = test system: LXRa homodimer (NR concentration 270 nM)
How it was run: as §1

[4] = test system: LXRb:RXRa (NR concentration 270 nM, RXRa partner concentration 90 nM)
How it was run: as §1

[5] = test system: LXRb homodimer (NR concentration 270 nM)
How it was run: as §1

[6] = test system: PPARa:RXRa (NR concentration 270 nM, RXRa partner concentration 90 nM)
How it was run: as §1

[7] = test system: PPARg:RXRa (NR concentration 180 nM, RXRa partner concentration 90 nM)
How it was run: as §1

[8] = test system: PPARg:RXRa 270nM:90nM, anti-RXR (NR concentration 270 nM, RXRa partner concentration 90 nM)
How it was run: as §1

[9] = test system: PPARg:RXRa 30nM:10nM, anti-RXR (NR concentration 30 nM, RXRa partner concentration 10 nM)
How it was run: as §1

[10] = test system: PPARg:RXRa 90nM:30nM, anti-RXR (NR concentration 90 nM, RXRa partner concentration 30 nM)
How it was run: as §1

[11] = test system: PPARg:RXRa DBDmut IVT, anti-RXR (DBD mutation: RXRa K156A/R161A, NR concentration 270 nM, RXRa partner concentration 90 nM)
How it was run: as §1

[12] = test system: PPARg:RXRa IVT, anti-PPARg (NR concentration 270 nM, RXRa partner concentration 90 nM)
How it was run: as §1

[13] = test system: PPARg DBDmut:RXRa IVT, anti-PPARg (DBD mutation: PPARg1 K132A/R137A, NR concentration 270 nM, RXRa partner concentration 90 nM)
How it was run: as §1

[14] = test system: PPARg DBDmut IVT, anti-PPARg (DBD mutation: PPARg1 K132A/R137A, NR concentration 270 nM)
How it was run: as §1

[15] = test system: PPARg homodimer (NR concentration 180 nM)
How it was run: as §1

[16] = test system: PXR:RXRa (NR concentration 270 nM, RXRa partner concentration 90 nM)
How it was run: as §1

[17] = test system: PXR homodimer (NR concentration 270 nM)
How it was run: as §1

[18] = test system: RARa:RXR (NR concentration 270 nM, RXRa partner concentration 90 nM)
How it was run: as §1

[19] = test system: RARa homodimer (NR concentration 270 nM)
How it was run: as §1

[20] = test system: RARb:RXRa (NR concentration 270 nM, RXRa partner concentration 90 nM)
How it was run: as §1

| Sequence | PBM binding z-score [1] | PBM binding z-score [2] | PBM binding z-score [3] | PBM binding z-score [4] | PBM binding z-score [5] | PBM binding z-score [6] | PBM binding z-score [7] | PBM binding z-score [8] | PBM binding z-score [9] | PBM binding z-score [10] | PBM binding z-score [11] | PBM binding z-score [12] | PBM binding z-score [13] | PBM binding z-score [14] | PBM binding z-score [15] | PBM binding z-score [16] | PBM binding z-score [17] | PBM binding z-score [18] | PBM binding z-score [19] | PBM binding z-score [20] |
| --- | --- | --- | --- | --- | --- | --- | --- | --- | --- | --- | --- | --- | --- | --- | --- | --- | --- | --- | --- | --- |
| CCGACTGGGGCAGAAAGGATACCATACCATCCGG | -0.81 | -0.88 | -0.438 | -0.926 | -1.2 | -0.597 | 0.937 | -0.0255 | -0.593 | -0.344 | 0.646 | 0.728 | -0.578 | -1.57 | -0.142 | -0.951 | -0.394 | -1.06 | -0.437 | 0.0733 |
| CTCGAAAGGTCGGTTGCGGTGAGTATACGGATAA | 2.08 | 1.5 | 0.16 | 1.38 | 0.241 | 2.17 | 0.168 | 0.893 | 0.195 | 0.654 | 0.303 | 0.901 | 0.157 | 0.202 | 0.797 | 1.4 | -0.173 | 1.62 | -0.203 | 2.92 |
| ACTATTAGCTGAGACGAGGGCAACCGATAGGTTG | 0.185 | -0.00873 | 0.0861 | 0.0453 | 0.238 | 0.0501 | 0.663 | 0.238 | -0.205 | 0.302 | -0.032 | 0.377 | -0.216 | -0.0358 | -0.21 | 0.33 | 0.536 | 0.226 | 0.488 | 0.935 |
| AGAATGAGGTTATACGTAGATCAGGGGAGAAAGT | 1.99 | 1.93 | 0.147 | 1.96 | 0.558 | 3.05 | 1.83 | 2.06 | 0.697 | 1.06 | 4.24 | 2.13 | 1.07 | 0.577 | 0.74 | 1.36 | 0.423 | 1.87 | 1.13 | 1.45 |
| CTACCAAGGTGAACAAGGGCGTTGATTACTATTC | 0.636 | 0.274 | -0.543 | 0.44 | -0.701 | 1.39 | 0.678 | 0.967 | -0.0752 | 0.624 | 2.71 | 2.55 | -0.498 | 0.223 | 0.114 | 0.993 | -0.0327 | 0.539 | -0.306 | 1.81 |
| CCTCGGAGGACAGTAGGTCAGAGCTGTCCGCTTT | 0.394 | 0.75 | -0.0267 | -0.0579 | -0.769 | 1.64 | 0.253 | 1.47 | -0.726 | 0.521 | 2.48 | 3.2 | -0.95 | -1.78 | 0.409 | 0.0704 | -0.598 | 0.582 | 0.337 | 1.97 |
| CCAGACAGGTGAGAAGGTAAATCAGCCTCGATTA | 0.109 | 0.108 | -0.129 | 0.141 | -0.154 | 0.484 | 0.39 | 0.456 | 0.0319 | 0.15 | 0.792 | 0.856 | -0.421 | -0.384 | 0.684 | 0.0672 | -0.0292 | 0.359 | -0.00331 | 0.508 |
| CGTCCAAGGTCAAGGGTCAGTGAAGAGATGACGG | 7.75 | 5.84 | 1.02 | 5 | 0.392 | 6.46 | 8.85 | 7.9 | 6.12 | 7.94 | 3.08 | 5.28 | 0.202 | -0.0608 | 5 | 5.97 | 1.43 | 8.23 | 1.5 | 5.81 |
| TCATAGAGGTAAAAGGTGAAAGTCGGTGTGGTAA | 1.97 | 1.96 | -0.0856 | 2.03 | -0.828 | 4.69 | 6.33 | 6.66 | 5.72 | 7.33 | 2.72 | 3.24 | 0.0344 | -0.0644 | 0.851 | 2.07 | -0.248 | 3.86 | 0.918 | 2.07 |
| GATACAGGGTCAGCTAGAGGCCCGAGTATGGAAA | 4.27 | 2.31 | -0.511 | 1.8 | -0.813 | 4.42 | 3.6 | 3.1 | 0.492 | 1.92 | 0.969 | 2.18 | -0.156 | -0.833 | 1.37 | 1.72 | -0.766 | 2.93 | -0.152 | 3.83 |
| TTACCAAGGTGAGCTGAGGTCGTGGATCCAACTC | 1.09 | 0.85 | -0.734 | 0.827 | -1.47 | 2.1 | 0.337 | 0.913 | 0.0501 | 0.449 | 1.07 | 2.05 | -0.299 | -0.109 | -0.369 | 3.77 | -0.246 | 2.49 | -0.727 | 1.94 |
| CAGCCTAGGTCAGGGCCAGCATAGGAGGAACGTT | 1.52 | 0.758 | -0.392 | 0.314 | -1.18 | 1.98 | 0.816 | 1.02 | -0.543 | 0.19 | 1.28 | 1.44 | -0.858 | -1.51 | 0.398 | 0.0493 | -0.664 | 0.806 | -0.366 | 3.37 |
| CAAAGTAGGTCACAGAGGTCAAAGTCCGTGCGTA | 7.06 | 6.7 | 7.7 | 6.5 | 2.52 | 6.75 | 10.4 | 8.33 | 7.56 | 8.58 | 8.54 | 8.94 | 1.99 | 2.62 | 4.88 | 6.71 | 10.8 | 7.4 | 2.67 | 5.14 |
| CGTCCTAGGTCAAAGGTCAGTGAAGAGATGACGG | 7.08 | 5.88 | 2.24 | 5.52 | 0.881 | 6.8 | 11 | 9.26 | 9.03 | 10.2 | 4.39 | 5.93 | 0.538 | 0.49 | 3.9 | 6.08 | 0.262 | 7.96 | 1.07 | 5.64 |

Reference: the supplement of paper PMC6555819
